Assay outcomes from PubChem BioAssay.
TWEAK Fn14 block: inhibitors of TWEAK-Fn14 interaction signaling. inhibition, % at 10 µM. TWEAK-stimulated Fn14 reporter cells, luciferase luminescence, 8 h. AID 1159606. hit rate 2% among 360,000; in the data active = inhibition above about 50%
Peg3 promoter: inhibitors of Peg3 promoter; HeLa PEG-Prom luciferase reporter, luminescence, overnight; inhibition, % at 20 µM; hit rate 1.7% among 360,000;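 active = inhibition of at least 50% at 20 µM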
HIF-2a inh: HIF-2a inhibition. 786-0 RCC cells HIF-2a reporter, luciferase luminescence, overnight. inhibition, % at 18.8 µM. hit rate 0.72% among 360,000. AID 624352;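 active = inhibition of the luminescence signal of 40% or more relative to plate controls, in a single-dose primary screen at 18.75 µM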
TROY NFkB inh: blocks TROY-dependent signaling in reporter cells | hit rate 0.98% among 360,000 | Q293 LMP1-TROYcd NF-kB luciferase reporter, 4 h | inhibition, % at 10 µM | AID 1347056;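 active = compounds whose plate-normalised and pattern-corrected inhibition of the luciferase reporter signal at the single screening dose is 50% or more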
KKLEB tox: counter-screen for CF NF-kB inhibitors: cytotoxicity | activity change (cytotoxicity), % at 5 µM | hit rate 0.36% among 360,000 | KKLEB CF airway cells viability, ATPlite luminescence, overnight; hits give low values; cells stimulated with P. aeruginosa culture filtrate;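 active = corrected activity change at or below -50% at 5 µM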
CF NFkB inh: blocks PAF-induced NF-kB reporter in cystic fibrosis cells | KKLEB NF-kB-GFP reporter, GFP fluorescence overnight | inhibition, % at 5 µM | hit rate 0.86% among 360,000;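 active = at least 50% inhibition at 5 µM, scaled per plate between neutral and stimulator controls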;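 note: PAF is a Pseudomonas aeruginosa culture filtrate used as stimulus; plate controls were PAF-stimulated DMSO wells for no effect and unstimulated DMSO wells for full effect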
An asterisk follows results filed as active. An excerpt weighted towards active compounds, which were near 4% of everything screened.

How did O=S(=O)(c1ccccc1)c1nnn2c1nc(NC1CCN(Cc3ccccc3)CC1)c1ccccc12 do in these assays?
TWEAK Fn14 block: -45.4; Peg3 promoter: 16.4; HIF-2a inh: 27.8; TROY NFkB inh: -32.5; KKLEB tox: -14.2; CF NFkB inh: 17.4

How did NC(=O)[C@H]1CC2(CC(c3cccc(NC(=O)COc4ccc(Cl)cc4)c3)=NO2)CN1C(=O)C(c1ccccc1)c1ccccc1 (stereo partly drawn) do in these assays?
TWEAK Fn14 block: 56.8*; Peg3 promoter: 39.5; HIF-2a inh: -54.1; TROY NFkB inh: 32.7; KKLEB tox: 2.1; CF NFkB inh: 0.3

What do the screens show for `COc1ccc(-c2cc(=O)oc3cc(OCC(C)=O)ccc23)cc1`?
TWEAK Fn14 block: -21.9; Peg3 promoter: 11.7; HIF-2a inh: -14.8; TROY NFkB inh: -10.8; KKLEB tox: -5.8; CF NFkB inh: 23.2

Results for NC(Cc1ccc(C(F)(F)F)cc1)c1csc(NC(=O)Nc2ccccc2Oc2ccccc2)n1 (stereo not drawn) ?
TWEAK Fn14 block: 26.6; Peg3 promoter: 97.9*; HIF-2a inh: 19.2; TROY NFkB inh: 7.2; KKLEB tox: -21.6; CF NFkB inh: 15.0

Results for CC(=O)c1c(C)[nH]c(C(=O)Nc2cccc(C)n2)c1C ?
TWEAK Fn14 block: 52.7*; Peg3 promoter: -162.3; HIF-2a inh: -119.5; TROY NFkB inh: -1.0; KKLEB tox: 12.5; CF NFkB inh: -91.5

What do the screens show for `NC(Cc1ccc(F)cc1)c1csc(Nc2ccc(C(F)(F)F)cn2)n1` (stereo not drawn)?
TWEAK Fn14 block: -8.9; Peg3 promoter: 95.1*; HIF-2a inh: 6.5; TROY NFkB inh: 2.7; KKLEB tox: -9.6; CF NFkB inh: 35.0

How did CCCCNc1c(-c2ccc(OC)c(SC3CCCCC3)c2)nc2cnccn12 do in these assays?
TWEAK Fn14 block: 9.9; Peg3 promoter: 68.2*; HIF-2a inh: -18.7; TROY NFkB inh: 6.4; KKLEB tox: -14.2; CF NFkB inh: 20.9

Results for Cc1ccc(COn2c(-c3ccc(Cl)cc3)nc3ccc([N+](=O)[O-])cc32)cc1 ?
TWEAK Fn14 block: 20.4; Peg3 promoter: -276.8; HIF-2a inh: -375.8; TROY NFkB inh: 38.0; KKLEB tox: -10.9; CF NFkB inh: -44.6

What do the screens show for `COc1ccc2nc(NC(=S)NC(=O)c3ccco3)sc2c1`?
TWEAK Fn14 block: 48.7; Peg3 promoter: -306.6; HIF-2a inh: -221.4; TROY NFkB inh: 51.4*; KKLEB tox: -23.3; CF NFkB inh: -6.8

Results for COc1ccc(-c2ccc3oc(-c4ccc(OC)cc4)c(C#CCO)c3c2)cc1 ?
TWEAK Fn14 block: 52.9*; Peg3 promoter: 20.5; HIF-2a inh: 5.3; TROY NFkB inh: 38.6; KKLEB tox: -25.1; CF NFkB inh: 26.6

How did Cc1ccc(-n2cc(CNCCCn3cccn3)c(-c3cccc(C)c3)n2)cc1 do in these assays?
TWEAK Fn14 block: -21.6; Peg3 promoter: 85.0*; HIF-2a inh: -31.7; TROY NFkB inh: -7.0; KKLEB tox: -27.1; CF NFkB inh: 17.4

Results for COC(=O)C1=C(C)N(Cc2ccccc2)C(=NCc2ccc(OC)cc2)N[C@H]1c1cccc(F)c1 ?
TWEAK Fn14 block: -4.3; Peg3 promoter: 101.8*; HIF-2a inh: -2.7; TROY NFkB inh: -4.0; KKLEB tox: -7.3; CF NFkB inh: 31.9

What do the screens show for `COc1ccc(Cn2cc(CN3CCc4onc(-c5ccccc5OC)c4C3=O)nn2)cc1`?
TWEAK Fn14 block: 1.0; HIF-2a inh: 9.4; TROY NFkB inh: 10.4

Results for O=[N+]([O-])c1ccc(S(=O)Cc2ccccc2)c([N+](=O)[O-])c1 (stereo not drawn) ?
TWEAK Fn14 block: 42.2; Peg3 promoter: 96.1*; HIF-2a inh: 93.0*; TROY NFkB inh: 74.2*; KKLEB tox: -19.7; CF NFkB inh: 85.5*

Results for O=C(NCc1nc2ccccc2[nH]1)C1=C[C@@H](c2csc3ccccc23)C[C@@H](OCc2ccc(CO)cc2)O1 ?
TWEAK Fn14 block: 56.6*; Peg3 promoter: 35.3; HIF-2a inh: 2.3; TROY NFkB inh: 38.3; KKLEB tox: 3.8; CF NFkB inh: -6.0

How did COC(=O)[C@]1(Cc2ccccc2)N[C@H](CN(C)C(=O)c2ccccc2)[C@@H]2C(=O)N(Cc3ccccc3)C(=O)[C@@H]21 do in these assays?
TWEAK Fn14 block: 0.5; Peg3 promoter: 9.7; HIF-2a inh: 6.5; TROY NFkB inh: 4.1; KKLEB tox: -1.8; CF NFkB inh: 20.1

How did C/C(=C\CNc1ncnc2nc[nH]c12)CO do in these assays?
TWEAK Fn14 block: 7.3; Peg3 promoter: -6.6; HIF-2a inh: 4.1; TROY NFkB inh: -0.7; KKLEB tox: 9.2; CF NFkB inh: 5.2

How did COc1ccc(OCC(=O)Nc2nccs2)cc1 do in these assays?
TWEAK Fn14 block: 80.6*; Peg3 promoter: -3.2; HIF-2a inh: -13.8; TROY NFkB inh: 46.0; KKLEB tox: -7.3; CF NFkB inh: 6.0

Results for Cc1nc(Nc2ccc(Cl)c(Cl)c2)sc1C(=O)Nc1ccccc1 ?
TWEAK Fn14 block: 84.2*; Peg3 promoter: -42.5; HIF-2a inh: -172.6; TROY NFkB inh: 38.1; KKLEB tox: 1.3; CF NFkB inh: 8.9

What do the screens show for `CCN(CC)S(=O)(=O)c1cccc(C(=O)OCC(=O)NCc2ccccc2OC)c1`?
TWEAK Fn14 block: -6.8; Peg3 promoter: 1.4; HIF-2a inh: 5.2; TROY NFkB inh: -8.8; KKLEB tox: -19.2; CF NFkB inh: 16.1

How did CN(C)S(=O)(=O)c1cccc(NC(=O)CSc2ncnc3ccccc23)c1 do in these assays?
TWEAK Fn14 block: 64.0*; Peg3 promoter: 10.4; HIF-2a inh: 1.3; TROY NFkB inh: 38.3; KKLEB tox: -3.0; CF NFkB inh: 16.2

How did CCCCn1c(CCl)nc2cc(S(=O)(=O)N3CCOCC3)ccc21 do in these assays?
TWEAK Fn14 block: 3.5; Peg3 promoter: 57.9*; HIF-2a inh: 10.3; TROY NFkB inh: 3.7; KKLEB tox: 14.3; CF NFkB inh: 44.7

What do the screens show for `COC(=O)C1=C(C)N(Cc2ccccc2)C(=NCc2cc(OC)c(OC)c(OC)c2)N[C@H]1c1cccc(F)c1`?
TWEAK Fn14 block: -14.7; Peg3 promoter: -10.2; HIF-2a inh: 1.3; TROY NFkB inh: -2.0; KKLEB tox: -8.4; CF NFkB inh: -6.5

Results for COc1ccc(/C=C2\Sc3ccc(C(=O)NCC4CCCO4)cc3N(C)C2=O)cc1 (stereo not drawn) ?
TWEAK Fn14 block: 11.0; Peg3 promoter: -23.4; HIF-2a inh: -30.8; TROY NFkB inh: 10.5; KKLEB tox: 19.3; CF NFkB inh: 12.4

Results for CC1Sc2ccc(S(=O)(=O)CCC(=O)NC3CCCC(C)C3C)cc2NC1=O (stereo not drawn) ?
TWEAK Fn14 block: 11.4; Peg3 promoter: 18.8; HIF-2a inh: 18.8; TROY NFkB inh: 18.7; KKLEB tox: 0.8; CF NFkB inh: -9.5

Results for COc1ccccc1C(=O)NC(=S)Nc1ccc(N2CCOCC2)c(Cl)c1 ?
TWEAK Fn14 block: -9.3; Peg3 promoter: -36.8; HIF-2a inh: -51.1; TROY NFkB inh: 52.0*; KKLEB tox: -10.9; CF NFkB inh: 11.5

What do the screens show for `Cc1cc(C)c2c(N)c(C(=O)c3ccc(Cl)cc3Cl)sc2n1`?
TWEAK Fn14 block: 52.3*; Peg3 promoter: -0.7; HIF-2a inh: 8.3; TROY NFkB inh: 30.0; KKLEB tox: 7.1; CF NFkB inh: 48.9
